Measured values: PubChem BioAssay AID1159580 (chemical genetic matrix, 2015)
“And” between values parts separate entries of the source, which are not always exact repeats. Equal entries are not always repeated. In all, about 5,500 compounds went through this assay and about 2,000 (36%) were called active. Not shown: some 18% with an inconclusive outcome. Rule as the data show it: active = normalized growth mostly below about 0.91 (no sharp cut-off); inconclusive = no clear call, values can overlap the other calls; inactive = mostly above about 0.92. The list shows a part of the results.

Experiment: chemical genetic growth profiling, strain panel (AID 1159580);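 also: tested at 20 µM; growth read once vehicle control cultures reached saturation at 30 °C; 1 = growth at the plate median or of vehicle wells; lower values mean less growth of the strain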
Settings: S. cerevisiae deletion strains, growth OD

Measured: normalized growth

COc1cc2c(cc1OC)C(=O)OC2
inactive: locus YAL013W, strain DEP1, active compounds read low 1 | locus YAL021C, strain ccr4, active compounds read low 0.998 | locus YAL026C, strain drs2, active compounds read low 1.01 | locus YAL030W, strain snc1, active compounds read low 0.981 | locus YBL061C, strain skt5, active compounds read low 0.988 | locus YBR009C, strain hhf1, active compounds read low 0.992 | locus YBR021W, strain FUR4, active compounds read low 0.999 | locus YBR023C, strain chs3, active compounds read low 0.993 | locus YBR171W, strain sec66, active compounds read low 0.998 | locus YBR229C, strain ROT2, active compounds read low 1.01 | locus YBR231C, strain swc5, active compounds read low 0.98 | locus YBR279W, strain paf1, active compounds read low 0.997 | locus YCL011C, strain gbp2, active compounds read low 0.99 | locus YCL016C, strain dcc1, active compounds read low 0.987 | locus YCL029C, strain bik1, active compounds read low 1.01 | locus YCL061C, strain MRC1, active compounds read low 0.999 | locus YCL069W, strain vba3, active compounds read low 1 | locus YCR088W, strain abp1, active compounds read low 0.994 | locus YDL005C, strain med2, active compounds read low 0.988 | locus YDL035C, strain GPR1, active compounds read low 1.02 | locus YDL040C, strain nat1, active compounds read low 0.985 | locus YDL074C, strain BRE1, active compounds read low 0.985 | locus YDL101C, strain DUN1, active compounds read low 1.01 | locus YDL134C, strain PPH21, active compounds read low 0.999 | locus YDL185W, strain tfp1, active compounds read low 1.01 | locus YDL192W, strain arf1, active compounds read low 1 | locus YDR001C, strain nth1, active compounds read low 1.01 | locus YDR069C, strain doa4, active compounds read low 0.994 | locus YDR101C, strain arx1, active compounds read low 0.994 | locus YDR137W, strain rgp1, active compounds read low 0.967 | locus YDR150W, strain NUM1, active compounds read low 1 | locus YDR159W, strain sac3, active compounds read low 1.01 | locus YDR162C, strain NBP2, active compounds read low 0.985 | locus YDR195W, strain ref2 1 | locus YDR297W, strain sur2, active compounds read low 0.998 | locus YDR318W, strain mcm21, active compounds read low 1.02 | locus YDR334W, strain swr1, active compounds read low 0.976 | locus YDR335W, strain msn5, active compounds read low 1 | locus YDR388W, active compounds read low 1.01 | locus YDR392W, strain spt3, active compounds read low 0.997 | locus YDR502C, strain sam2, active compounds read low 0.983 | locus YEL003W, strain gim4, active compounds read low 0.999 | locus YEL037C, strain rad23, active compounds read low 0.994 | locus YEL061C, strain CIN8 (second series), active compounds read low 1.01 | locus YEL061C, strain CIN8, active compounds read low 1 | locus YER015W, strain faa2, active compounds read low 0.988 | locus YER016W, strain bim1, active compounds read low 0.999 | locus YER110C, active compounds read low 1.01 | locus YER111C, strain swi4, active compounds read low 0.996 | locus YER155C, strain BEM2 (second series), active compounds read low 0.992 | locus YER155C, strain BEM2, active compounds read low 1.01 | locus YER167W, strain BCK2, active compounds read low 1.03 | locus YFR010W, strain ubp6, active compounds read low 0.989 | locus YGL078C, strain dbp3, active compounds read low 0.984 | locus YGL086W, strain mad1, active compounds read low 1.03 | locus YGL167C, strain pmr1, active compounds read low 0.984 | locus YGL173C, strain kem1, active compounds read low 0.983 | locus YGL227W, strain vid30, active compounds read low 0.998 | locus YGL240W, strain doc1, active compounds read low 1.03 | locus YGL248W, strain PDE1, active compounds read low 1.01 | locus YGL253W, strain hxk2, active compounds read low 0.993 | locus YGR078C, strain PAC10, active compounds read low 0.987 | locus YGR135W, strain pre9, active compounds read low 0.961 | locus YGR229C, strain SMI1, active compounds read low 0.999 | locus YGR252W, strain gcn5, active compounds read low 1.06 | locus YHR013C, strain ard1, active compounds read low 0.988 | locus YHR027C, strain rpn1, active compounds read low 1 | locus YHR030C, strain SLT2, active compounds read low 1.01 and 0.973 | locus YHR079C, strain IRE1 (second series), active compounds read low 1.01 | locus YHR079C, strain IRE1, active compounds read low 0.984 | locus YHR094C, strain hxt1, active compounds read low 0.999 | locus YHR129C, strain ARP1, active compounds read low 1.01 | locus YHR142W, strain chs7, active compounds read low 0.972 | locus YHR200W, strain rpn10, active compounds read low 1 | locus YIL066C, strain RNR3, active compounds read low 1.02 | locus YIL073C, strain SPO22, active compounds read low 1.06 | locus YIL125W, strain kgd1, active compounds read low 0.99 | locus YIR030C, strain dcg1, active compounds read low 0.999 | locus YJL092W, strain hpr5, active compounds read low 0.999 | locus YJL095W, strain BCK1 (second series), active compounds read low 0.991 | locus YJL095W, strain BCK1, active compounds read low 0.996 and 0.98 | locus YJL115W, strain asf1, active compounds read low 1 | locus YJL129C, strain trk1, active compounds read low 1.03 | locus YJL134W, strain LCB3, active compounds read low 1 | locus YJL154C, strain vps35, active compounds read low 0.988 | locus YJL164C, strain tpk1, active compounds read low 0.996 | locus YJL166W, strain qcr8, active compounds read low 0.981 | locus YJL168C, strain set2, active compounds read low 1.01 | locus YJL187C, strain SWE1 (second series), active compounds read low 1 | locus YJR043C, strain POL32, active compounds read low 1.03 | locus YJR066W, strain TOR1, active compounds read low 0.977
